# ± gives the standard deviation of the averaged measurements. In all, about 25,000 sequences were measured (“ln(normalized median fluorescence intensity)”: median about 8.9, highest 2% from about 10 on). This is one part of a sample in which the highest values are shown more often than they occur.
# System: PfAP2-LT AP2 domain (GST-tagged)
# Experiment: gcPBM binding intensity (ln(normalized median fluorescence intensity)); higher = stronger DNA binding
# Method in brief: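 Each value is the highest Masliner-normalised natural-log median intensity across replicate spots of either orientation of a probe. The probes were primer-extended double-stranded 36-bp intergenic genomic sequences on an Agilent 4 × 180k array, alongside negative controls, exposed for 1 h to GST-tagged P. falciparum DNA-binding domains expressed in E. coli. Bound protein was picked up with Alexa488 anti-GST antibody and scanned at 488 nm.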
row,Sequence,gcPBM binding intensity (ln)
1,TATCTCATAGTATACACACACACACCCACCCATATA [CACACA_site1739],10.1 ± 0.11
2,ATATATAATATTTTTATTTTTATTTTTTTTTTATGA [TGCATGCA_negctrl_site577],8.34 ± 0.49
3,TAAAAGAAATAATATACACACATATATAAAAATAAA [CACACA_site1329],8.94 ± 0.41
4,AAGAACAGAACGTACACACACATATATATATATATA [CACACA_site3457],10.2 ± 0.28
5,AGTAAAAGAAAGCACACACACATGTATTTATGTATG [CACACA_site5998],9.71 ± 0.42
6,AAAAAAACACACACATATATATATATATATATATAT [GTGCAC_negctrl_site498],10.2 ± 0.16
7,GATAATTACGGACACACACACACACGCACAACTAAA [CACACA_site7254],10.215 ± 0.0071
8,ACATATATATATAAATATATATATATATAAATATAT [CACACA_negctrl_site895],9.03 ± 0.28
9,TACATATATAAAAAAACACACACATATATATATATA [CACACA_site8315],9.665 ± 0.021
10,AATATAAGCAAATACACACACACATATATATATATA [CACACA_site3805],10.29 ± 0.035
11,TTATATTATATATATGTGCACATTTTTAAACTTGGA,8.77 ± 0.47
12,CAAAAAATGAAACACACACACACACCCATAAATAAA [CACACA_site1231],10.12 ± 0.035
13,CACAAAGACACAAACACACACACACCCACATACATA [CACACA_site452],9.86 ± 0.24
14,TCTTATCCATATATTACACACTATATATAGAAATTA [CACACA_site291],8.66 ± 0.39
15,TAAATAAGCACATACACACATACATACATACATAAA [CACACA_site4017],9.44 ± 0.38
16,ATTAATTATATATATACACACACATACACCCAAATA [CACACA_site9126],9.66 ± 0.23
17,AAAAAAAAAAAAAAAGCACACATCATATTTTAATTC [CACACA_site9109],8.87 ± 0.28
18,TTAATAACAAAATAAACACACATATATAAATCCACA [CACACA_site1590],9.09 ± 0.38
19,TTACAAAAAAAAAGGCGCGGATGGGGGCAATAGCAA [CACACA_negctrl_site238],9.39 ± 0.45
20,GATCCATTATTGATCCGTACTTATTCATGTTATATA [XGTACX_site5946],8.91 ± 0.51
21,ACACATAAATGTATATATATATAAATATATGTATGT [CACACA_negctrl_site1532],9.12 ± 0.33
22,TTAATTTTTTTTTAAACACACATTTTTTTATTTAAG [CACACA_site2738],8.42 ± 0.54
23,AAAAAAAAAAGACACACACACACATAAATATAAATA [CACACA_site6215],10.2 ± 0.42

row,Sequence,gcPBM binding intensity (ln)
1,ATAAATTAACATTAAAGTACATTTTAATAAATATTA [XGTACX_site3647],8.31 ± 0.52
2,TACATATGAAAATACACACATACATACATATATATA [CACACA_site1673],9.21 ± 0.34
3,TTAAACCGTGGGAGCACACACACACCCAGACACATA [CACACA_site4337],9.7 ± 0.31
4,AACAAAATTGAAGGAACACACATACATATTTATATA [CACACA_site6227],9.07 ± 0.41
5,AATAAAGCAATAAATACACACATATATATATATATA [CACACA_site2934],9.955 ± 0.0071
6,AGTATACATATATATACACACACATATATATATATA [CACACA_site7883],9.805 ± 0.064
7,CACTAAAATAAACACACACACACACCGATATATATA [CACACA_site9379],9.96 ± 0.014
8,ATATATTATATGTACACACACATATAAGGGATTATA [CACACA_site5],9.28 ± 0.4
9,CATAGGAACATAAGTTGTACGCTATACATACAACAT [XGTACX_site1054],9.05 ± 0.45
10,AAAAAAAAAAGACACACACACATAGACCTCCAATAG [CACACA_site7646],9.79 ± 0.25
11,TATGTGCCAAAACACACACACATATATATATATATA [CACACA_site469],10.2 ± 0.2
12,CATATATACACATACACACACACACGGACACGCACA [CACACA_site6910],10.07 ± 0.085
13,ATAATATATTTATGTTGTACAAGGAAAATTTTGAAA [XGTACX_site3472],8.76 ± 0.42
14,CTAAAATACGGACACACACACACATATATATATATA [CACACA_site6138],10.3 ± 0.11
15,ATATAAATAATATAAATACACACTAAAAAAAATATA [CACACA_site542],8.88 ± 0.44
16,TTATTTACAACTTCAAATTATGTGTAATACTACTAT [CACACA_negctrl_site741],8.73 ± 0.52
17,ATAATCCTTAAACACACACACACACTAATAAATAAA [CACACA_site8052],10.1 ± 0.25
18,CATACATACAAACACACACACACACCGATATATATA [CACACA_site8952],10.29 ± 0.092
19,AAGAAAATAAAAAGGTAAATATGTATAAATAAATAA [TGCATGCA_negctrl_site88],8.71 ± 0.47
20,AATGGTCTTTTCAACACACGTACATAAAAATATTAT [CACACA_site2571],8.79 ± 0.44
21,ATTTTCTATATCTTTCAACACACAAATTTTTTTTTC [CACACA_site7918],8.85 ± 0.45
22,TATTTATTTAAAGGCACACATATTTTTATACTTTCT [CACACA_site3163],8.79 ± 0.49
23,ATAAAACAAAGACACACACACATACACAAAAAAAAA [CACACA_site7752],9.99 ± 0.42

row,Sequence,gcPBM binding intensity (ln)
1,TACCCACTAAAATACACACACACACCCACATATATA [CACACA_site6141],10 ± 0.42
2,AAAAAAAAAAAACACACACACACATACCCATACATA [CACACA_site5575],9.98 ± 0.22
3,TAAACAGACATATAAACACACATACATACATACATA [CACACA_site7215],9.41 ± 0.32
4,TTATATGTATGAACAAGTACATGCTATAATTATAAA [XGTACX_site1399],8.57 ± 0.46
5,AATAAACATATATACACACACAAAAAAAAAAACATA [CACACA_site424],9.59 ± 0.5
6,TATTAATTTTTATACGCATGTGTATAGTAATATATA [TGCATGCA_site1010],8.66 ± 0.37
7,AGCCTCGGGGTCATATATATATATATATATATATAT [CACACA_negctrl_site512],10.35 ± 0.05
8,TTATTTTCTTTTTCTTGTACACACATAATATGGATG [XGTACX_site1481],9.17 ± 0.54
9,AAAGAAAAAAAAAACACACACACACCCATTCAATAT [CACACA_site38],10.29 ± 0.035
10,AGCACCCACCAACACACACACACACCCACCCACCCA [CACACA_site8011],10.3 ± 0.11
11,GTTAATTTTTGTATAGTGCAAAAATATAATAGTATG,8.64 ± 0.48
12,AAAAAAAAAAAAAAAACACACACATACACCCAAAAA [CACACA_site7910],9.78 ± 0.23
13,CAAAGGGAAATTAACACACACATATATATATATATA [CACACA_site2453],10.3 ± 0.2
14,GAAACGATTTAATACACACACGTATTATAGATATAT [CACACA_site6666],9.25 ± 0.34
15,TTTCTTAAATATATTGAGGAATAAAAAGAAGAAAAG [GTGCAC_negctrl_site281],8.33 ± 0.4
16,GTAGACTGAAACCACACACACATATATATATATATT [CACACA_site605],9.8 ± 0.13
17,TACAAAAGTTAAACATGTACTTAATTATATGTTTTT [XGTACX_site2852],8.57 ± 0.44
18,GTTAATATTTTTGGGGGTACTTAAAAAAAAAAAAAA [XGTACX_site1477],8.525 ± 0.021
19,AGGATACACAGACACACACACATATATATATATATA [CACACA_site907],10.47 ± 0.064
20,TATACGCATATATAAACACACAAAAAAAAAAAAAAA [CACACA_site2026],8.86 ± 0.48
21,AAAATAACGAGTCAAACACACATATATATATATATA [CACACA_site2039],10.1 ± 0.2
22,AAAAAACAGACATACACACACACACCCATATATATA [CACACA_site3392],10.4 ± 0.21
23,ATAGTTACACGCCAAAAAAAAAAAAAAAAAAAAAAA [CACACA_negctrl_site1133],8.21 ± 0.42

row,Sequence,gcPBM binding intensity (ln)
1,AAAGGTATATATGTGTGTACATATATATATATATAT [XGTACX_site5629],9.955 ± 0.0071
2,TAGTATAATATGAACACACACACACCGACAAAAAAA [CACACA_site5151],9.96 ± 0.2
3,TAAACACCCATATAAACACACATACATACATACATA [CACACA_site5383],9.53 ± 0.4
4,AAGAACAGATAAAATCGTACGTGAAACATGAACTTG [XGTACX_site7793],9.03 ± 0.48
5,CACAGACACGGACACACACACATATATAATATATAT [CACACA_site4495],9.87 ± 0.42
6,AAAAAAATTAAACATGAAGAATAAGGAACAAAAAAA [CACACA_negctrl_site1607],8.78 ± 0.55
7,TACAGACATACATACACACATACATATATATATATA [CACACA_site1940],9.82 ± 0.34
8,TTGTTTCCGATGAAAGAAAGGAAATTATAATATATC [GTGCAC_negctrl_site516],8.43 ± 0.44
9,ATAAAAATTTAAAAAGAACACACGAAAGAAGGACTT [CACACA_site3929],9.01 ± 0.53
10,TATACACACAGACATGCATGCACATATATATATACA [TGCATGCA_site30],9.54 ± 0.42
11,ATAATTTGGAAACACACACACACACCCACATATATA [CACACA_site2286],10.28 ± 0.064
12,GAATAATCCAAACACACACACACACCCGAATAAATA [CACACA_site482],10.3 ± 0.45
13,AAGGATCACGCACAAACACACATATTTATATTTATA [CACACA_site6405],9.14 ± 0.45
14,ATGAAAAAAAATAAAAAATATATATATATATATATA [CACACA_negctrl_site236],9.4 ± 0.4
15,TGAAAAAAAAAATACACACACGAGTTGTTATACATA [CACACA_site7486],9.09 ± 0.43
16,AAAAAAAAAAAAAAAAAAAAAAAAACAATGAATTTA [GTGCAC_negctrl_site698],8.82 ± 0.19
17,AAAAAACAATTTGTGTGTACACATGATACGTTCGAT [XGTACX_site4112],9.39 ± 0.28
18,AAGATATGTACTAATACACACACATATATATATATA [CACACA_site8249],9.86 ± 0.14
19,AAAAAAAGATTATACACACACATATATAAACATACA [CACACA_site4553],9.54 ± 0.3
20,AATCTGATTTGTATATGTACACAAATATTTTTATTT [XGTACX_site5295],8.99 ± 0.53
